Assay results from the supplement of paper PMC7801607.

Legend:
CHO = experiment: % viability of CHO cells (MTT); higher = less toxic; details: 48 h
Summary of the method: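 CHO cells were seeded at 10^6 cells/well in 200 µL and left overnight to attach. The medium was then replaced with fresh medium containing compound at 2 or 20 µM for 48 h. Survival was read colorimetrically with the tetrazolium (MTT) assay. Percent viability was expressed relative to untreated cells.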

HepG2-A16-CD81 = experiment: % inhibition of HepG2 viability (CellTiter-Glo); higher = more toxic; details: 5 µM
[1] = system: Plasmodium falciparum NF54 stage IV/V gametocytes; experiment: % inhibition of gametocyte viability (PrestoBlue); higher = more inhibition; details: 48 h
Summary of the method: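 Stage IV/V NF54 gametocytes (2% gametocytaemia, 5% haematocrit, 100 µL/well) were exposed to compound at 1 or 5 µM. Incubation was 48 h at 37 °C, stationary and hypoxic, followed by 10 µL PrestoBlue for 2 h. Fluorescence at 612 nm was read on 70 µL of transferred supernatant. Percent inhibition of gametocyte viability was normalised to DMSO and kill controls from a single run.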

[2] = system: Plasmodium falciparum NF54 asexual blood stage; experiment: % inhibition of asexual blood stage proliferation (pLDH); higher = more inhibition; details: 72 h
Summary of the method: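 Plasmodium falciparum NF54 ring-stage cultures (1% haematocrit, 2% parasitaemia) were exposed to compound at 2 or 20 µM in 96-well plates. Incubation was 72 h at 37 °C under 4% CO2, 3% O2 and 93% N2. Survival was read colorimetrically at 620 nm with the parasite lactate dehydrogenase assay. Percent inhibition of asexual proliferation was normalised to DMSO and kill controls, and the screen was run on two separate occasions.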

[3] = system: Plasmodium falciparum NF54 stage IV/V gametocytes; experiment: % inhibition of gametocyte viability (ATP bioluminescence); higher = more inhibition; details: 24 h
Summary of the method: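 In 96-well plates, compound at 1 or 5 µM was added to 30,000 density-gradient-enriched stage IV/V NF54 gametocytes per well and incubated for 24 h at 37 °C. ATP readout used the Promega BacTiter Glo bioluminescence system. Percent inhibition of gametocyte viability comes from a single run, normalised to control wells.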

[4] = system: Plasmodium falciparum NF54 stage IV/V gametocytes; experiment: % inhibition of gametocyte viability (luciferase reporter); higher = more inhibition; details: 48 h
Summary of the method: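 Stage IV/V gametocytes of the NF54-Pfs16-GFP-Luc line (2% gametocytaemia, 2% haematocrit) were exposed to compound at 1 or 5 µM. Incubation was 48 h at 37 °C, stationary and hypoxic. Luminescence was read on 30 µL lysate plus 30 µL Promega luciferin substrate on a GloMax-Multi+ reader with 10 s integration. Percent inhibition was normalised to DMSO and kill controls from a single run.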

[5] = system: Plasmodium berghei ANKA liver stage in HepG2-A16-CD81; experiment: % inhibition of liver stage parasite viability (luciferase); higher = more inhibition; details: 5 µM; 48 h
Description: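 Single-concentration screen of the MMV Pandemic Response Box. P. falciparum NF54 asexual blood stages: pLDH assay, 72 h at 37 °C, 2 and 20 µM, n=2. Stage IV/V gametocytes (NF54): luciferase reporter (NF54-Pfs16-GFP-Luc, 48 h), ATP bioluminescence (24 h) and PrestoBlue (48 h) at 1 and 5 µM, n=1. P. berghei liver stage (luciferase in HepG2-A16-CD81, 48 h post infection) at 5 µM, n=4. All normalised to DMSO and kill controls as % inhibition.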
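Wherever % inhibition of HepG2 viability (CellTiter-Glo) is given: HepG2-A16-CD81 hepatoma cells plated as in the liver-stage assay but without sporozoites, with DMSO wells as negative and 25 µM puromycin as positive control.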

Compound | % viability of CHO cells (CHO; 2 µM) [%] | % viability of CHO cells (CHO; 20 µM) [%] | % inhibition of HepG2 viability (HepG2-A16-CD81) [%] | % inhibition of gametocyte viability ([1]; 1 µM) [%] | % inhibition of gametocyte viability ([1]; 5 µM) [%] | % inhibition of asexual blood stage proliferation ([2]; 2 µM) [%] | % inhibition of asexual blood stage proliferation ([2]; 20 µM) [%] | % inhibition of gametocyte viability ([3]; 1 µM) [%] | % inhibition of gametocyte viability ([3]; 5 µM) [%] | % inhibition of gametocyte viability ([4]; 1 µM) [%] | % inhibition of gametocyte viability ([4]; 5 µM) [%] | % inhibition of liver stage parasite viability [5] [%]
Clc1cccc(-c2nnc(-c3ccccc3)o2)c1 | 98.4 | 113 | -5.12 | < 0 | < 0 | 9.27 | 15.9 | < 0 | < 0 | < 0 | 30.2 | -89.2
Cc1ccn2c(C(=O)NCc3ccccc3)c(C)nc2c1 | 276 | 53.7 | -0.843 | 3.75 | 36.6 | 44.3 | 74.9 | < 0 | < 0 | 2.75 | 0.0756 | 20.4
NC(=O)c1ccc(I)c([N+](=O)[O-])c1 | 110 | 112 | 14.3 | 17.8 | 30.4 | 1.16 | 51.2 | < 0 | < 0 | 0.24 | < 0 | 20.9
CCc1ccccc1OCCN1CCCCCC1 | 96.9 | 109 | 14 | 15.5 | 15.2 | 10.6 | 87.1 | 6.82 | < 0 | < 0 | 2.04 | 17.2
COc1ccc(SCC(=O)N2c3ccccc3Sc3ccccc32)cc1 | 91 | 110 | 7.46 | < 0 | < 0 | 0.401 | 35.5 | < 0 | < 0 | < 0 | < 0 | 31.1
O=C(Nc1nnc(-c2ccccc2)o1)c1ccc(F)cc1 | 88.3 | 114 | 8.93 | 8.12 | < 0 | 52.8 | 61.2 | < 0 | < 0 | < 0 | < 0 | 53.8
CC1(C)CC(NC(=O)C(=O)Nc2ccc(Cl)cc2)CC(C)(C)N1 | 87.7 | 57.9 | -9.07 | 22.5 | 17.1 | -0.102 | 60.5 | 0.497 | 3.94 | 3.24 | 13.9 | 31.6
CCOc1ccc(C(=O)NCCc2ccccc2)cc1 | 119 | 77.8 | 1.88 | 31.4 | 70.5 | 34 | 76.1 | 6.61 | < 0 | < 0 | 64.1 | -19.9
CC(C)(C)c1ccc(C(=O)NC(=O)N2CCCc3ccccc32)cc1 | 94.6 | 101 | -0.159 | < 0 | < 0 | -6.14 | -5.88 | < 0 | < 0 | < 0 | < 0 | 15.6
O=C1CCC(N2C(=O)c3ccccc3C2=O)C(=O)N1 (centres undefined) | 129 | 120 | -2.75 | < 0 | < 0 | 30.6 | 69.3 | < 0 | < 0 | 0.963 | 6.01 | 25.6
C=CCN(C(=O)OCc1ccc([N+](=O)[O-])cc1)C1CCN(CC[C@](C)(CN(C)S(=O)(=O)c2ccccc2)c2ccccc2)CC1 | 129 | 122 | -6.75 | 4.29 | 13.4 | 59.7 | 78.9 | < 0 | 32 | 2.56 | < 0 | 42.2
O=C(/C=C/n1cnc(-c2cc(C(F)(F)F)cc(C(F)(F)F)c2)n1)NNc1cnccn1 | 102 | 103 | -11.2 | 11.2 | -0.3 | -23.5 | 56.5 | 0.272 | < 0 | 0.0379 | < 0 | 11.6
O=C(/C=C\n1cnc(-c2cc(C(F)(F)F)cc(C(F)(F)F)c2)n1)NNc1ccccn1 | 117 | 91.3 | 31.8 | 10.8 | < 0 | 13.9 | 40 | < 0 | < 0 | 13.4 | < 0 | 16.2
NC(=O)c1cnc2ccc(S(=O)(=O)c3ccccc3)cc2c1Nc1ccc(O)cc1 | 228 | 58.1 | 6.05 | < 0 | < 0 | 29.7 | 56.5 | < 0 | < 0 | < 0 | < 0 | 53.1
C[C@@H]1O[C@@H]1P(=O)(O)O | 107 | 72.6 | -3.69 | < 0 | 36.1 | -0.28 | 11.5 | < 0 | < 0 | < 0 | 4.89 | -6.92
Nc1nc2c(Cc3cccnc3)c[nH]c2c(=O)[nH]1 | 97.2 | 113 | -4.71 | 26.1 | 24.3 | 2.83 | 19.8 | < 0 | < 0 | < 0 | < 0 | 27.7
Cn1c2ccccc2c(=O)c2c(O)cccc21 | 229 | 55 | -9.48 | 26.6 | 21.6 | 20.3 | 11 | 6.28 | < 0 | 7.24 | < 0 | 29.3
O=C(Nc1ccccc1)N(Cc1cc(Br)ccc1O)c1ccc(F)cc1 | 99.5 | 61.3 | -2.44 | 27.2 | 8.98 | 6.3 | 14.7 | < 0 | < 0 | < 0 | < 0 | 17.9
CCCCCCCCC(CP(=O)(O)C(C)N)C(=O)O (centres undefined) | 97.4 | 137 | -1.01 | < 0 | < 0 | 17.8 | 95.7 | < 0 | < 0 | < 0 | 10.2 | 24.3
C[C@H](c1cccc2ccccc12)N(C)Cc1ccccc1 | 98.5 | 116 | 0.334 | 6.61 | 7.59 | 9.39 | 18.9 | < 0 | < 0 | < 0 | < 0 | 19.1
Cc1c(F)cccc1NC(=O)Nc1ccc(Cl)c(S(=O)(=O)[C@H]2CCCNC2)c1O | 115 | 118 | -8.8 | < 0 | < 0 | 15.9 | 41.5 | 8.93 | < 0 | 0.356 | < 0 | 13.1
COc1ccc(SC(=O)N[C@H](CCC(=O)O)C(=O)O)cc1 | 114 | 122 | 3.46 | < 0 | 58.8 | 58.1 | 103 | < 0 | 6.16 | 23.9 | 62.8 | 19.9
